# Shown are actives, neighbours in structure and some others; about 2.3% of the full set was active somewhere.
# Coupling enz: inhibits coupling enzyme system, counter-screen for aldolase hits | AID 2472 | coupling enzyme system counterscreen, AmpLite Red fluorescence | activity change, negative = inhibition, % at 58.2 µM, hits read low | actives 0.67% (n = 290,000); in the data active means activity change below about -30%
#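 Activity here indicates interference with the coupling reaction, not aldolase inhibition. Compounds at 57.5 uM final met coupling enzymes for 10 min at RT; substrate and AmpLite Red detection followed, with a 525/598 nm fluorescence read after 20 min.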
# VDR inhibitor: inhibitors of human vitamin D receptor; P11473; VDR-SRC2-3 peptide fluorescence polarization, 2 h; Potency, µM, actives largely listed as inhibitors; actives 0.93% (n = 400,000)
#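 Fluorescence polarization assay of small-molecule disruption of VDR binding to coregulator peptide SRC2-3. Compounds and controls pin-transferred, then read after 2 h incubation at ambient room temperature.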
# HTT ATP protect: protects HTT-Q103 PC12 cells, measured by ATP; Potency, µM (series often up to 56.4 µM), actives largely listed as activators; actives 0.14% (n = 230,000); PC12 HTT-Q103 induced, cytoprotection, ATP luminescence, 40 h; further: nearly all actives have a fitted effect of over 45% in size
#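 Quantitative HTS on tebufenozide-induced (100 nM) PC12 cells expressing HTTQ103 exon 1–GFP; compounds tested as a concentration series; survival measured via cellular ATP.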
# JMJD2E inh: blocks human JMJD2E demethylase activity; actives 1.6% (n = 230,000); AID 2147; JMJD2E catalytic domain, FDH-coupled NADH fluorescence (FDH is formaldehyde dehydrogenase); B2RXH2; Potency, µM (titrated, usually from 57.1 µM), usual class: inhibitors; active means well fitted inhibition curve with a large enough effect, not every such curve was filed as active; inconclusive means small, poorly fitted or top-dose-only effect, or another doubt; inactive means no such curve, though single readings can be large or run the other way; further: nearly all actives have a fitted effect of over 50% in size
# Target sequence (B2RXH2 1-337 limits assumed): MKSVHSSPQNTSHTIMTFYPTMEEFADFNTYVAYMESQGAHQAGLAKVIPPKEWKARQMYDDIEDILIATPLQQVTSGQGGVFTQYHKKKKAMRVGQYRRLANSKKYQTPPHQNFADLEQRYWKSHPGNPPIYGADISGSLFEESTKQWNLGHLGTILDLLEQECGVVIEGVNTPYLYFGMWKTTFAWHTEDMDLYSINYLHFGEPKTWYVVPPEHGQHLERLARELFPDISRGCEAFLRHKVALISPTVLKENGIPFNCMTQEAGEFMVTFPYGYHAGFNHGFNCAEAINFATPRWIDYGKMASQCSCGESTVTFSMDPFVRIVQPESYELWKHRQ
# RGS12 GoLoco inh: blocks human Gai1 binding to RGS12 GoLoco peptide, red readout; P63096; Gai1:RGS12 GoLoco peptide FP, rhodamine, 10 min; Potency, µM (top dose mostly 61.6 µM), hits mostly inhibitors; actives 0.44% (n = 230,000); active means well fitted inhibition curve with a large enough effect, not every such curve was filed as active; inactive means no such curve, though single readings can be large or run the other way; further: nearly all actives have a fitted effect of over 30% in size
# Target sequence (P63096 whole entry, looked up): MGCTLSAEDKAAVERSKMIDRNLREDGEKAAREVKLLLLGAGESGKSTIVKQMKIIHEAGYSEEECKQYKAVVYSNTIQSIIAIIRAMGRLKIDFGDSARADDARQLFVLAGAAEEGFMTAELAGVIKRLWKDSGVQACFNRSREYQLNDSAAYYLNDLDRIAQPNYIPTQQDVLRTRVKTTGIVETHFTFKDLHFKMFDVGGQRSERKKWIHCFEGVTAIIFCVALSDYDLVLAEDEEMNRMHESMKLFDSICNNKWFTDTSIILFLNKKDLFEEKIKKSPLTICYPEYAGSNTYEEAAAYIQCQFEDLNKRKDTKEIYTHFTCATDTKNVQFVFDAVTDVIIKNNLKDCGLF
# HttQ103 aggreg: reduces HttQ103-GFP aggregates in PC12 cells; PC12 HttQ103-GFP aggregates, Acumen cytometry, 40 h; Potency, µM (titrated, usually from 46.1 µM), actives largely listed as inhibitors; actives 1.1% (n = 220,000); AID 1688; further: nearly all actives have a fitted effect of over 60% in size
#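 Using laser scanning cytometry, GFP-positive aggregates were counted after lysis of PC12 cells induced with 100 nM tebufenozide to express HTT exon 1 Q103–GFP. Compounds were tested in titration.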
# Hits are given with their value; i = inactive; ? = inconclusive; nt = no result shown; ! = not confirmed by another sample; [ ] = another dose, or the depositor's remark. Unless noted, the call rests on the fitted dose curve; in most records, active means well fitted curve in the direction sought with a large enough effect; inconclusive means small, poorly fitted or top-dose-only effect, or another doubt; inactive means no such curve, though single readings can be large; an effect the other way counts as inactive or inconclusive.
SMILES,Coupling enz,VDR inhibitor,HTT ATP protect,JMJD2E inh,RGS12 GoLoco inh,HttQ103 aggreg
Cn1sccc1=O,nt,16µM,nt,nt,nt,nt
CCCCCCCCCCCC1=C(O)C(=O)C=C(O)C1=O,i,?,?,20µM!,i,nt
CCCc1nc2ccccc2c(=O)n1/N=C/c1ccc(O)cc1O,i,i,i[0.074 µM],31.6µM,i,i[9.22 µM]
N#CC1=C(N)NC(=S)C(C(N)=O)C1c1ccc([N+](=O)[O-])cc1 (centres undefined),i,79µM,i,?,i,?
Cc1ccc(C)c(NC(=O)Cn2c(=O)n(-c3ccccc3C)c(=O)c3c2c2cc(C)ccc2n3C)c1,nt,i,nt,nt,nt,nt
O=C(O)C1Nc2c(C(=O)N3CCOCC3)cccc2C2C=CCC12 (centres undefined),-33.7,?,i,?,i,i
CCCN(C(=O)c1coc(=O)c2ccccc12)c1ccccc1C,nt,i,nt,nt,nt,nt
CCN(CC)C(=O)c1ccc(S(=O)(=O)NCc2cccnc2)cc1,i,i,i[10 µM],i,i,11µM
O=C(O)CC(O)CC(O)/C=C/c1c(C2CC2)nc2ccccc2c1-c1ccc(F)cc1 (centres undefined),nt,?,i,nt,i,i
O=C(O)c1cc2cc(Cc3cccnc3)ccc2o1,i,i,i,i,28µM!,i
O=C(NCC(c1ccco1)S(=O)(=O)c1ccc(Cl)cc1)c1ccc(C(F)(F)F)cc1 (centres undefined),nt,i,nt,nt,nt,nt
COc1ccc(NC(=O)c2ccco2)cc1NC(=O)c1cccnc1,i,i,i[0.074 µM],i,i,3.2µM
CCOC(=O)N1CCC(Nc2cccc(SC)c2)CC1,-44.4,i,i,?,i,i
Cc1ccccc1NC(=O)Nc1ccc(C(F)(F)F)cc1,i,i,i,i,i,11µM
Cc1cc(NC(=O)CSCC(=O)N(c2ccc(F)cc2)C(C(=O)NC2CCCCC2)c2ccc(O)c(O)c2)no1 (centres undefined),i,i,i[10 µM],i,i,i
CCOC(=O)c1csc(COc2ccc(OC)cc2)n1,i,i,i[10 µM],i,i,i[9.22 µM]
COc1cc(/C=C(\C#N)C(N)=O)ccc1OS(=O)(=O)c1ccc(C)cc1,i,?,i[10 µM],i,i,i
CC(C)c1ccccc1NC(=O)C(Cc1c[nH]c2ccccc12)NC(=O)OC(C)(C)C (centres undefined),nt,i,nt,nt,nt,nt
O=C(CN1CCN(Cc2ccccc2F)C1=O)NCc1ccco1,i,i,i,i,i,0.126µM
CC(=O)c1cccc(NC(=O)c2ccc3c(c2)OCO3)c1,i,79µM,nt,nt,nt,nt
N#C/C(=C(/O)COc1ccccc1)c1nc2ccccc2s1,i,i,nt,i,i,?
COC(=O)c1cc(C)nc(Sc2ccccc2N)n1,i,5.01µM,i[10 µM],?,i,i[9.22 µM]
Cc1nn(CC(=O)N/N=C/c2cccs2)c(C)c1[N+](=O)[O-],i,i,i[10 µM],i,i,i[9.22 µM]
O=C(/C=C/c1ccco1)Nc1ccc(Cl)c(-c2nc3cc(Cl)ccc3o2)c1,nt,i,nt,nt,nt,nt
Cc1c(NC(=O)C(C)OC(=O)c2ccc([N+](=O)[O-])s2)c(=O)n(-c2ccccc2)n1C (centres undefined),i,i,i[10 µM],i,i,i
SMILES,Coupling enz,VDR inhibitor,HTT ATP protect,JMJD2E inh,RGS12 GoLoco inh,HttQ103 aggreg
C=CCn1c(N)c(C(=O)NCC2CCCO2)c2nc3ccccc3nc21 (centres undefined),-56,i,i,i,nt,i
COc1ccc2[nH]c(=O)c(CN(Cc3ccc(C)cc3)Cc3nnnn3CC3CCCO3)cc2c1 (centres undefined),-47,i,i,?,i,i
c1cnc2c(c1)ccc1cccnc12,-66!,i,i[10 µM],25µM,i[14.2 µM],7.9µM
O=C(CCl)NCc1c(Cl)cccc1-n1cccc1,i,i,i,i,i,12.6µM
Cc1c(N=Cc2cc3c(cc2[N+](=O)[O-])OCO3)cccc1[N+](=O)[O-],nt,89µM,nt,nt,nt,nt
CC(C)c1nc(N2CCN(C(=O)c3ccco3)CC2)c(C#N)c2c1COC(C)(C)C2,i,i,nt,nt,nt,nt
CCC(COC(=O)c1ccccc1)Oc1cc(NCc2ccccc2)c2ncn(C(C)C)c2c1 (centres undefined),nt,79µM,nt,nt,nt,nt
CCC(CCC(C)C1CCC2C3CCC4CC(O)CC[C@@]4(C)C3CC[C@@]12C)C(C)C (some centres undefined),i,i,nt,i,i,nt
CCn1c(C)c2c([n+]1CC)CC(C)(C)CC2=O,i,i,i,i,11.2µM,i
Cc1ccc(Nc2nc(N3CCOCC3)c3ccccc3n2)cc1,i,i,i[4.97 µM],?,i,?
COc1ccc(CNCCc2ccc([N+](=O)[O-])cc2)c(OC)c1OC,i,i,nt,nt,nt,nt
Oc1cc(O)cc(/C=C\c2ccc(O)c(O)c2)c1,nt,nt,i[1.9 µM],nt,nt,nt
N#CC1=C(N)SC(N)=C(C#N)C1c1cccc(O)c1,-32,i,i,?,i,i
O=S(=O)(Nc1nc2ccccc2s1)c1ccc(Cl)s1,i,i,i,i,i,?
Cc1ccc(-c2nnc(SCC(=O)N/N=C/c3ccc(C)s3)n2-c2ccccc2)cc1,i,i,i[10 µM],i,i,i
CCC(NC(=O)CSc1nnnn1C1CC1)c1ccc(Br)cc1 (centres undefined),nt,i,nt,nt,nt,nt
O=c1c(-c2ccc(Cl)cc2)nc2cnc(N3CCNCC3)nc2n1Cc1ccc(F)cc1,i,i,i,nt,i,nt
COc1ccccc1/C=C/CN1CCNC(=O)C1CC(=O)NCCc1cnccn1 (centres undefined),nt,i,nt,nt,nt,nt
COc1ccccc1CNC(=O)CCCCn1c(=O)c2ccccc2n(Cc2ccccc2C)c1=O,nt,i,nt,nt,nt,nt
Cc1cc(C)nc(SCc2ccc(F)cc2)n1,i,i,3.2µM,i,i,?
C=C1N[C@]2(C(=O)COC(C)=O)[C@@H](C[C@H]3[C@@H]4CCC5=CC(=O)C=C[C@]5(C)[C@H]4[C@@H](O)C[C@@]32C)O1,nt,i,i,nt,nt,i
CCN(CC)CCCC(C)n1c(-c2ccccc2)nc2c(NCCOC)nc(C)nc21 (centres undefined),i,nt,i,?,i,nt
CC1C/C(=C/c2ccccn2)C(=O)/C(=C/c2ccccn2)C1 (centres undefined),i,28µM,nt,?,i,?
Cc1ccc(CNC(=O)CCS(=O)(=O)c2ccc(Cl)cc2)cc1,i,i,i[10 µM],i,nt,i
COc1ccc(OC)c(S(=O)(=O)Nc2cccc3c(O)cccc23)c1,nt,i,nt,nt,nt,nt
O=C(c1ccccc1)N1CCN(c2ncnc3sc4c(c23)CCC4)CC1,i,i,i[10 µM],i,i,35µM
Cc1cccc(Nc2ncnc3nc[nH]c23)c1,i,i,i[10 µM],i,i,12.6µM
Cc1ccc(C(O)(C(=O)NN(C(=O)c2ccccc2)c2ccccc2)c2ccc(C)cc2)cc1,i,i,i[1.9 µM],i,i,i
CC(=O)Oc1c(C)cc(O)c2ccccc12,-32,nt,i,?,i,14µM
Cc1cccc(N2CCN(C(=O)Cn3ncc4c([nH]c5ccccc54)c3=O)CC2C)c1 (centres undefined),nt,i,nt,nt,nt,nt
